# Records with an inconclusive call do not appear. Where a call stands in place of a potency, no number is given. The source made the active and inactive calls. Unless noted, calls follow the shape of the dose curve; as a rule, active = well fitted inhibition curve with a large enough effect; inconclusive = small, poorly fitted or top-dose-only effect; inactive = no such curve, though single readings can be large or run the other way.
# Experiment: Primary qHTS for small molecule stabilizers of the endoplasmic reticulum resident proteome: Secreted ER Calcium Modulated Protein (SERCaMP) assay (AID 1508630)
# Details: SH-SY5Y GLuc-SERCaMP (Gaussia luciferase released on ER calcium loss) secretion, thapsigargin, luminescence; series mostly up to 38.4 µM
# In short: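 The SH-SY5Y reporter protocol was run at 3 concentrations up to 38.3 uM (primary) or 11 concentrations (follow-up): 16 h compound, 100 nM thapsigargin for 4 h, then extracellular luciferase luminescence.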
Compound,Potency,"activity change, negative = inhibition"
C[C@H](CCC(=O)O)[C@H]1CC[C@H]2[C@@H]3C(=O)C[C@@H]4CC(=O)CC[C@]4(C)[C@H]3CC(=O)[C@]12C,inactive,–
CC(=O)CC(c1ccc([N+](=O)[O-])cc1)c1c(O)c2ccccc2oc1=O (stereo not given),inactive,–
CCCCC1=NC2(CCCC2)C(=O)N1Cc1ccc(-c2ccccc2-c2nn[nH]n2)cc1,inactive,–
C[C@]12C=CC(=O)C=C1CC[C@@H]1[C@@H]2[C@@H](O)C[C@@]2(C)[C@H]1CC[C@]2(O)C(=O)CO,inactive,–
CCCN1CCCC[C@H]1C(=O)Nc1c(C)cccc1C,inactive,–
O=C(Nc1ccc(Cl)c(Cl)c1)C1CC1,inactive,–
CC(=O)OCC(=O)[C@@]12OC(C)(C)O[C@@H]1C[C@H]1[C@@H]3C[C@H](F)C4=CC(=O)C=C[C@]4(C)[C@@]3(F)[C@@H](O)C[C@@]12C,inactive,–
COc1cc2c(cc1OC)C(=O)C(CC1CCN(Cc3ccccc3)CC1)C2 (stereo not given),inactive,–
C#C[C@]1(O)CC[C@H]2[C@@H]3CCC4=CC(=O)CC[C@@H]4[C@H]3CC[C@@]21C,inactive,–
Cc1cc2c(cc1CC(=O)c1sccc1S(=O)(=O)Nc1onc(C)c1Cl)OCO2,inactive,–
Cc1ccc(C(=O)C(C)CN2CCCCC2)cc1 (stereo not given),inactive,–
N[C@@H](CCC(=O)N[C@@H](CS)C(=O)NCC(=O)O)C(=O)O,inactive,–
CCN(CC)C(=O)N1CCN(C)CC1,inactive,–
c1ccc(CNCCNCc2ccccc2)cc1,inactive,–
CC1(C)O[C@@H]2C[C@H]3[C@@H]4C[C@H](F)C5=CC(=O)C=C[C@]5(C)[C@H]4[C@@H](O)C[C@]3(C)[C@]2(C(=O)CO)O1,inactive,–
CC(=O)OCC(=O)[C@@]1(OC(C)=O)[C@@H](C)C[C@H]2[C@@H]3C[C@H](F)C4=CC(=O)C=C[C@]4(C)[C@@]3(F)[C@@H](O)C[C@@]21C,inactive,–
CN=C(NC#N)NCCSCc1csc(N=C(N)N)n1,inactive,–
C=C1C[C@H]2[C@@H]3C=C(C)C4=CC(=O)CC[C@]4(C)[C@H]3CC[C@]2(C)[C@@]1(OC(C)=O)C(C)=O,inactive,–

Compound,Potency,"activity change, negative = inhibition"
COC(=O)CCc1ccc(OCC(O)CNC(C)C)cc1 (stereo not given),inactive,–
Cc1cc(=O)n(-c2ccccc2)n1C,inactive,–
CC(C)(Oc1ccc(Cl)cc1)C(=O)O,inactive,–
Cc1c(F)c(N2CCNC(C)C2)cc2c1c(=O)c(C(=O)O)cn2C1CC1 (stereo not given),inactive,–
C=CCc1ccc(O)c(OC)c1,inactive,–
Nc1ccn([C@@H]2O[C@H](CO)[C@@H](O)C2(F)F)c(=O)n1,inactive,–
CC1(C)O[C@@H]2[C@@H](CO[C@@]3(COS(N)(=O)=O)OC(C)(C)O[C@@H]23)O1,inactive,–
O=C(O)CNC(=O)c1ccccc1,inactive,–
Cc1c(C(N)=O)cc([N+](=O)[O-])cc1[N+](=O)[O-],inactive,–
CCC(C(=O)OCCN(CC)CC)c1ccccc1 (stereo not given),inactive,–
CCCCN1CCCC1C(=O)Nc1c(C)cc(C)cc1C (stereo not given),inactive,–
CCCCC(=O)O[C@]1(C(=O)CO)CC[C@H]2[C@@H]3CCC4=CC(=O)CC[C@]4(C)[C@H]3[C@@H](O)C[C@@]21C,inactive,–
CCn1cc(C(=O)O)c(=O)c2cnc(N3CCCC3)nc21,–,-14.1% [at 7.35 µM] (inactive)
N[C@H](Cc1c[nH]c2ccccc12)C(=O)O,inactive,–
Nc1ccc(C(=O)O)cc1,inactive,–
Cc1c(C(C)C)c(=O)n(-c2ccccc2)n1C,inactive,–
COc1c2occc2c(OC)c2c(=O)cc(C)oc12,inactive,–
CN(C)CCCOc1nn(Cc2ccccc2)c2ccccc12,inactive,–

# Experiment: A High-Content qHTS Against Drug Library for the Identification of Small Molecules that Inhibit DYT1 Early Onset Primary Dystonia-Associated Cell Pathology (AID 1645839; calls by dose curve; also: potency is read from the fitted curve at half-maximal effect)
# Details: HEK293 Flp-In EGFP-delE TorsinA, punctate imaging, 48 h; series mostly up to 46.1 µM
# In short: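 Induced EGFP-delE TorsinA cells are imaged after 48 h of compound treatment. Punctate fusion-protein distribution gives the %pathology value, while nuclei counts flag toxicity. Wild-type EGFP-hTOR1A cells define the normal pattern.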
Compound,Potency,"% pathology change, negative = correction"
C[C@H](CCC(=O)O)[C@H]1CC[C@H]2[C@@H]3C(=O)C[C@@H]4CC(=O)CC[C@]4(C)[C@H]3CC(=O)[C@]12C,inactive,–
CC(=O)CC(c1ccc([N+](=O)[O-])cc1)c1c(O)c2ccccc2oc1=O (stereo not given),inactive,–
CCCCC1=NC2(CCCC2)C(=O)N1Cc1ccc(-c2ccccc2-c2nn[nH]n2)cc1,inactive,–
C[C@]12C=CC(=O)C=C1CC[C@@H]1[C@@H]2[C@@H](O)C[C@@]2(C)[C@H]1CC[C@]2(O)C(=O)CO,inactive,–
CCCN1CCCC[C@H]1C(=O)Nc1c(C)cccc1C,inactive,–
O=C(Nc1ccc(Cl)c(Cl)c1)C1CC1,inactive,–
CC(=O)OCC(=O)[C@@]12OC(C)(C)O[C@@H]1C[C@H]1[C@@H]3C[C@H](F)C4=CC(=O)C=C[C@]4(C)[C@@]3(F)[C@@H](O)C[C@@]12C,inactive,–
COc1cc2c(cc1OC)C(=O)C(CC1CCN(Cc3ccccc3)CC1)C2 (stereo not given),12.6 µM (active),–
Cc1cc2c(cc1CC(=O)c1sccc1S(=O)(=O)Nc1onc(C)c1Cl)OCO2,inactive,–
Cc1ccc(C(=O)C(C)CN2CCCCC2)cc1 (stereo not given),inactive,–
N[C@@H](CCC(=O)N[C@@H](CS)C(=O)NCC(=O)O)C(=O)O,inactive,–
CCN(CC)C(=O)N1CCN(C)CC1,inactive,–
c1ccc(CNCCNCc2ccccc2)cc1,inactive,–
CC1(C)O[C@@H]2C[C@H]3[C@@H]4C[C@H](F)C5=CC(=O)C=C[C@]5(C)[C@H]4[C@@H](O)C[C@]3(C)[C@]2(C(=O)CO)O1,inactive,–
CC(=O)OCC(=O)[C@@]1(OC(C)=O)[C@@H](C)C[C@H]2[C@@H]3C[C@H](F)C4=CC(=O)C=C[C@]4(C)[C@@]3(F)[C@@H](O)C[C@@]21C,inactive,–
CN=C(NC#N)NCCSCc1csc(N=C(N)N)n1,inactive,–
C=C1C[C@H]2[C@@H]3C=C(C)C4=CC(=O)CC[C@]4(C)[C@H]3CC[C@]2(C)[C@@]1(OC(C)=O)C(C)=O,inactive,–

Compound,Potency,"% pathology change, negative = correction"
COC(=O)CCc1ccc(OCC(O)CNC(C)C)cc1 (stereo not given),inactive,–
Cc1cc(=O)n(-c2ccccc2)n1C,inactive,–
CC(C)(Oc1ccc(Cl)cc1)C(=O)O,inactive,–
Cc1c(F)c(N2CCNC(C)C2)cc2c1c(=O)c(C(=O)O)cn2C1CC1 (stereo not given),inactive,–
C=CCc1ccc(O)c(OC)c1,inactive,–
Nc1ccn([C@@H]2O[C@H](CO)[C@@H](O)C2(F)F)c(=O)n1,inactive,–
CC1(C)O[C@@H]2[C@@H](CO[C@@]3(COS(N)(=O)=O)OC(C)(C)O[C@@H]23)O1,inactive,–
O=C(O)CNC(=O)c1ccccc1,inactive,–
Cc1c(C(N)=O)cc([N+](=O)[O-])cc1[N+](=O)[O-],inactive,–
CCC(C(=O)OCCN(CC)CC)c1ccccc1 (stereo not given),inactive,–
CCCCN1CCCC1C(=O)Nc1c(C)cc(C)cc1C (stereo not given),inactive,–
CCCCC(=O)O[C@]1(C(=O)CO)CC[C@H]2[C@@H]3CCC4=CC(=O)CC[C@]4(C)[C@H]3[C@@H](O)C[C@@]21C,inactive,–
CCn1cc(C(=O)O)c(=O)c2cnc(N3CCCC3)nc21,–,0.401% [at 9.22 µM] (inactive)
N[C@H](Cc1c[nH]c2ccccc12)C(=O)O,inactive,–
Nc1ccc(C(=O)O)cc1,inactive,–
Cc1c(C(C)C)c(=O)n(-c2ccccc2)n1C,inactive,–
COc1c2occc2c(OC)c2c(=O)cc(C)oc12,inactive,–

# From PubChem BioAssay (NCATS)
